The values that follow come from PubChem BioAssay (NCI).

Some test systems named below: NCI-H23 lung; NCI-H226 lung; NCI-H322M lung; HOP-62 NSCLC; NCI-H460 lung; HOP-92 NSCLC; NCI-H522 lung; A549/ATCC NSCLC; 786-0 renal; COLO 205 colon; DU-145 prostate; K-562 leukemia; MALME-3M melanoma; MDA-MB-231 breast; RXF 393 renal; SF-268 CNS; SF-295 CNS; SF-539 CNS; UACC-257 melanoma; M14 melanoma.
What all share (test): NCI-60 one-dose screen, 48 h (100 = growth as untreated, 0 = no growth, -100 = all killed)
Common to all, as to settings: 10 µM unless noted

Where “and” joins values, the source holds several entries; their conditions need not be identical. Identical values can stand only once. This is part of a sample that, as a whole, favours compounds with a hit. Of some 83,000 tested, about 20% had one in any assay.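 Cells were grown in 96-well plates and exposed to the test compound at a single concentration for 48 hours; results are reported as percent growth, with values below 10 considered active.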 Values without a mark were called inactive. Calls of active or inactive are those of the source.

In the case of `Nc1ccc(S(=O)(=O)c2ccc(N)cc2)cc1`, the growth in the assay on NCI-H23 lung is 99.8% and 99.3%; in the assay with NCI-H226 lung it was 92.2% and 103%; with NCI-H322M lung, 96.7% and 81.5%; with HOP-62 NSCLC, 107%; in the assay on NCI-H460 lung, 109% and 102%; with HOP-92 NSCLC it was 70.4% and 87%. The growth was 110% and 94.6% in the assay with NCI-H522 lung; 98.5% with A549/ATCC NSCLC; 103% and 112% in the assay on 786-0 renal; 115% and 95.2% with COLO 205 colon; 115% and 113% in the assay on DU-145 prostate; 104% and 144% with K-562 leukemia. For the same molecule, the growth in the assay with MALME-3M melanoma was 109% and 121%; in the assay on MDA-MB-231 breast, 108% and 112%; in the assay with RXF 393 renal, 104% and 108%; in the assay with SF-268 CNS it was 112% and 108%; in the assay with SF-295 CNS it was 94.4%; in the assay with SF-539 CNS, 103% and 97.6%. The growth was 103% and 93.4% in the assay with UACC-257 melanoma; 101% and 97.5% in the assay on M14 melanoma.

In the case of `O=C1OCC2=C1C(c1cccc([N+](=O)[O-])c1)c1cc3c(cc1N2CCO)CCC3` (stereo not given), the growth in the assay with NCI-H23 lung is 23.2%; with NCI-H226 lung, 38.2%; in the assay with NCI-H322M lung it was 37.2%; in the assay with HOP-62 NSCLC, 31.3%; in the assay on NCI-H460 lung it was 3.63% (active); in the assay with HOP-92 NSCLC, 51.4%. For the same molecule, the growth was -4.9% (active) with NCI-H522 lung; 11.7% in the assay on A549/ATCC NSCLC; 25.2% in the assay with 786-0 renal; -27.1% (active) in the assay with COLO 205 colon; 3.17% (active) with DU-145 prostate; 7.29% (active) in the assay with K-562 leukemia. Also, the growth in the assay on MALME-3M melanoma is 38.9%; in the assay on MDA-MB-231 breast it was 30%; in the assay on RXF 393 renal, 27.8%; in the assay with SF-268 CNS, 33.1%; in the assay with SF-295 CNS it was -11.7% (active); in the assay on SF-539 CNS it was -16.4% (active). In addition, the values for the growth with UACC-257 melanoma and in the assay on M14 melanoma were 69.9% and 3.09% (active), respectively.

For the molecule `O=C(NCc1ccc(Cn2c(=O)sn(-c3ccc(Cl)cc3)c2=O)cc1)OCc1ccc2c(Cl)cc(Cl)c(O)c2n1`, the growth with NCI-H23 lung was 44.1%; with NCI-H226 lung, 56.9%; with NCI-H322M lung it was 45.7%; in the assay with HOP-62 NSCLC it was 38.3%; in the assay on NCI-H460 lung, 21.7%; with HOP-92 NSCLC, 64.7%. Also, the growth with NCI-H522 lung is 68.8%; in the assay with A549/ATCC NSCLC it was 30.5%; in the assay on 786-0 renal it was 55.8%; in the assay with COLO 205 colon, 109%; with DU-145 prostate, 44.8%; in the assay on K-562 leukemia, 29.8%. Besides, the growth in the assay with MALME-3M melanoma is 78.3%; with MDA-MB-231 breast, 72%; in the assay with RXF 393 renal it was 25.8%; in the assay with SF-268 CNS, 54.6%; in the assay with SF-295 CNS it was 18.2%; in the assay on SF-539 CNS, 42.5%. In addition, the growth was 78.1% in the assay with UACC-257 melanoma and 50.5% in the assay with M14 melanoma.

In the case of `CCN1C(=O)N(c2ccccc2)C2NC(=S)N(/N=C/C=C/c3ccccc3)C21` (stereo not given), the growth in the assay on NCI-H23 lung was 21.1%; in the assay with NCI-H226 lung, 2.92% (active); with NCI-H322M lung, 50.4%; with HOP-62 NSCLC it was 37.9%; with NCI-H460 lung it was 8.06% (active); in the assay with HOP-92 NSCLC, 28.8%. The growth is 14.8% with NCI-H522 lung; 24.9% with A549/ATCC NSCLC; 37.2% with 786-0 renal; -8.16% (active) in the assay with COLO 205 colon; 8.79% (active) with DU-145 prostate; 8.8% (active) in the assay on K-562 leukemia. The growth with MALME-3M melanoma is 45.8%; with MDA-MB-231 breast, 15.7%; in the assay on RXF 393 renal, 9.01% (active); with SF-268 CNS it was 31.9%; with SF-295 CNS, 2.91% (active); in the assay with SF-539 CNS, -27% (active). The growth in the assay on UACC-257 melanoma is 39.5%; in the assay on M14 melanoma, 0.94% (active).

Turning to `NCCOCCOc1ccccc1`, the growth in the assay with NCI-H23 lung is 97.2%; in the assay with NCI-H226 lung it was 103%; with NCI-H322M lung, 96.1%; in the assay on HOP-62 NSCLC, 109%; with NCI-H460 lung it was 103%; in the assay with HOP-92 NSCLC it was 64.8%. The growth in the assay on NCI-H522 lung was 93.1%; in the assay with A549/ATCC NSCLC, 104%; in the assay with 786-0 renal, 100%; in the assay with COLO 205 colon, 113%; in the assay with DU-145 prostate, 101%; in the assay with K-562 leukemia, 108%. In addition, the growth in the assay on MALME-3M melanoma was 97.8%; in the assay with MDA-MB-231 breast, 114%; with RXF 393 renal, 124%; with SF-268 CNS it was 97.8%; in the assay on SF-295 CNS, 103%; with SF-539 CNS it was 108%. In addition, the figures for the growth in the assay on UACC-257 melanoma and in the assay with M14 melanoma were 106% and 102%, respectively.

For the molecule `COc1cc(/C=C2/C=C(c3ccc(C(C)(C)C)cc3)N(CCc3ccc(S(N)(=O)=O)cc3)C2=O)cc(OC)c1OC`, the growth was 62.3% in the assay with NCI-H23 lung; 62.7% in the assay on NCI-H226 lung; 81.2% in the assay with NCI-H322M lung; 77% in the assay on HOP-62 NSCLC; 35.6% with NCI-H460 lung; 23% with HOP-92 NSCLC. The growth with NCI-H522 lung was 49.8%; in the assay with A549/ATCC NSCLC, 38.2%; with 786-0 renal it was 29.7%; with COLO 205 colon, 34.3%; in the assay with DU-145 prostate, 77.1%; in the assay on K-562 leukemia it was 24.5%. Further, the growth in the assay with MALME-3M melanoma was 68.4%; with MDA-MB-231 breast it was 60.1%; with RXF 393 renal it was 12.4%; with SF-268 CNS, 58.2%; in the assay on SF-295 CNS, 49.4%; in the assay on SF-539 CNS, 59%. The values for the growth with UACC-257 melanoma and in the assay with M14 melanoma were 62.2% and 36.5%, respectively.

With `O=C1C(N2CCOCC2)=C(I)C(=O)c2ncccc21`, the growth in the assay on NCI-H23 lung was 58.1%; with NCI-H226 lung, 84.8%; in the assay with NCI-H322M lung, 99.1%; in the assay with HOP-62 NSCLC it was 55.8%; in the assay on NCI-H460 lung it was 58.8%; in the assay on HOP-92 NSCLC it was 123%. Besides, the growth in the assay on NCI-H522 lung was 36.5%; in the assay on A549/ATCC NSCLC it was 85.8%; in the assay with 786-0 renal it was 90%; in the assay with COLO 205 colon, 102%; in the assay on DU-145 prostate, 84.8%; with K-562 leukemia, 4.52% (active). Besides, the growth in the assay with MALME-3M melanoma is 87.3%; with MDA-MB-231 breast, 87.1%; in the assay with RXF 393 renal it was 72.6%; in the assay with SF-268 CNS it was 71.5%; with SF-295 CNS it was 97.3%; in the assay with SF-539 CNS, 82.7%. Besides, the growth in the assay on UACC-257 melanoma is 85%; with M14 melanoma it was 87.1%.

In the case of `CN1CCN(CCNC(=O)c2cccc(CN3c4cccc5c4C(=Cc4cccnc43)N(C)C5=O)c2)CC1`, the growth in the assay on NCI-H23 lung was 59.5%; with NCI-H226 lung, 45%; in the assay on NCI-H322M lung, 41.4%; with HOP-62 NSCLC, 24.7%; with NCI-H460 lung, 48.3%; with HOP-92 NSCLC, 19.3%. Also, the growth in the assay on NCI-H522 lung was 14.1%; in the assay with A549/ATCC NSCLC, 33.9%; in the assay with 786-0 renal, 49.6%; with COLO 205 colon, 19.8%; with DU-145 prostate it was 68.1%; in the assay with K-562 leukemia, 30%. Further, the growth in the assay with MALME-3M melanoma was 49.3%; in the assay with MDA-MB-231 breast, 31.7%; with RXF 393 renal it was 26.6%; in the assay on SF-268 CNS, 59.3%; with SF-295 CNS, 42.5%; in the assay on SF-539 CNS, 33.5%. Moreover, the growth in the assay on UACC-257 melanoma is 50%; in the assay with M14 melanoma, 45.4%.
